# Test results reported in PubChem BioAssay (NCI).
# The panel holds about 83,000 compounds, 20% with a hit somewhere; the sample as a whole holds those more often.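 Single-concentration screen, 48 h exposure, 96-well plates. Endpoint: percent growth. Below 10 = active.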 Activity calls are given as the source filed them.
# Tested on: MDA-MB-435 melanoma
# Assay: NCI-60 one-dose screen, 48 h (100 = growth as untreated, 0 = no growth, -100 = all killed)
# Details: 10 µM unless noted
# Description: Growth inhibition of the MDA-MB-435 human Melanoma tumor cell line is measured as a screen for anti-cancer activity. Cells are grown in 96 well plates and exposed to the test compound for 48 hours. Compounds are tested at a single concentration, which is 10^-5 M for most compounds. The reported endpoint is percent growth (GI% or GIPRCNT), where numbers from 0 - 100% represent growth inhibition, and numbers from -100% - 0 represent cell death. For example, a value of 40 represents 60% growth inhibition. A value of 0 means no net growth occurred over the course of the experiment. A value of -40 indicates 40% of cells at the beginning of the experiment died by the end of the experiment. A value of -100 means all cells are dead at the end of the experiment.
# NCI-60 Human Tumor Cell Lines Screen was performed using the standard one-dose NCI protocol, which is described in more detail at https://dtp.cancer.gov/discovery_development/nci-60/default.htm.
# Compounds with GIPRCNT values below 10 were considered active. Activity score was based on GIPRCNT using the following formula: […]
# Score is 0 for GIPRCNT values of 100 or above, 50 for GIPRCNT values of 0, and 100 for GIPRCNT values of -100.
row,Compound,growth
1,COc1cccc(-c2nn(-c3ccccc3)cc2-c2ccnc(NCCNC(=O)Nc3ccc(Cl)c(Cl)c3)c2)c1,-66.9% (active)
2,O=C(NCCNc1cc(-c2cn(-c3ccccc3)nc2-c2cccc(O)c2)ccn1)Nc1ccccc1,93% (inactive)
3,O=Cc1c[nH]c2ccc(-c3csc4ccccc34)cc12,-17.5% (active)
4,O=S(=O)(NCCCNc1cc(-c2c(-c3cccc(O)c3)nc3sccn23)ccn1)c1cccc(Cl)c1,27.4% (inactive)
5,NC(=S)Nc1cccc(O)c1,98.6% (inactive)
6,Cc1cc(N2CCCC2)nc(NCc2cc(Nc3ccnc4cc(Cl)ccc34)ccc2F)n1,-96.1% (active)
7,COc1ccc(-c2nc(SCCC(C)C)nc(N/N=C\c3ccccc3O)c2C#N)cc1,87.8% (inactive)
8,N#Cc1c(-c2cccc(Cl)c2)cc(-c2cccc(F)c2)[nH]c1=O,90.4% (inactive)
9,O=C1CCc2c(sc3[nH]c(=S)n(-c4ccc(OC(F)(F)F)cc4)c(=O)c23)C1,55% (inactive)
10,CC1SC(c2ccc(OCc3ccccc3)cc2)N(NC(=O)C(O)(c2ccccc2)c2ccccc2)C1=O (stereo not given),57.7% (inactive)
11,CCCc1cc2c(=O)c(C(=O)OC)c[nH]c2cc1N(CC)CC,109% (inactive)
12,O=Cc1ccc(O)c2ncccc12,60.3% (inactive)
13,CC(C)(C)c1ccc(/C=C/C(=O)Nc2ccc(O)cc2)cc1,50.9% (inactive)
14,COc1cccc(C(=O)NCCNc2cc(-c3cn(-c4ccccc4)nc3-c3cccc(OC)c3)ccn2)c1,64.3% (inactive)
15,O=C(NC(Cc1nnc2n(Cc3ccccc3)c(=O)c3c4c(sc3n12)CCCC4)c1ccc(Cl)cc1)c1ccccc1 (stereo not given),56.8% (inactive)
16,Cc1ccc(C(=O)C2=C(O)C(=O)N(Cc3cccnc3)C2c2ccccc2F)o1 (stereo not given),102% (inactive)
17,COc1cc(/C=C/C(=O)c2c(C)nc3ccccc3c2C)ccc1OCCCN1CCN(C(=O)c2ccco2)CC1,61.6% (inactive)
18,COc1ccc2c(c1)O/C(=C\c1cccc(OCC(=O)Nc3nc(C)c(C)s3)c1)C2=O,80% (inactive)
19,Cc1ccc(NS(=O)(=O)c2ccc3c(c2)C(=O)CC(c2ccc(C(=O)C(C)C)cc2)N3)cc1C (stereo not given),58.3% (inactive)
20,O=C(/C=C/c1ccco1)c1ccc(Nc2nc(Nc3ccc(F)cc3)nc(Nc3ccc(Cl)cc3)n2)cc1,88.5% (inactive)

row,Compound,growth
1,COc1ccc(-c2nc(SC(C)C)nc(NNC(N)=S)c2C#N)cc1,-46.4% (active)
2,Cn1c2c(c3ccc(Cl)c(Cl)c31)C(C#N)C1(CCNCC1)NC2=O (stereo not given),5.97% (active)
3,CCC1(C2CCCC2)NC(=O)NC1=O (stereo not given),102% (inactive)
4,O=C(CSc1nnc(-c2ccc(NC(=O)c3cccnc3)cc2)o1)N[C@@H](Cc1ccc(O)cc1)C(=O)O,108% (inactive)
5,O=[N+]([O-])c1ccc(N2c3ccncc3Sc3ccncc32)cc1,112% (inactive)
6,CCCCCCCOc1c(OC)cc(C2CC(=O)Nc3c2c(C)nn3-c2nc3ccccc3[nH]2)cc1OC (stereo not given),-27.6% (active)
7,CCCCCCCCCCN(CCCCCCCCCC)CC(=O)c1ccc2cc(Br)c3ccccc3c2c1,33.3% (inactive)
8,CCCCCCCCCCCCCCCCCCOc1ccc(CC(=O)OCC[N+]2(C)CCCC2)cc1,100% (inactive)
9,O=C1C=C[C@]2(C[C@@H](c3cccc(C(F)(F)F)c3)O[C@@H](c3cccc(C(F)(F)F)c3)O2)O1,-74.7% (active)
10,CCN1C(=O)N(CC)C2Nn3c(s/c(=C\c4cccc([N+](=O)[O-])c4)c3=O)=NC21 (stereo not given),-36.8% (active)
11,Cc1ccc(S(=O)(=O)Oc2cc(OS(=O)(=O)c3ccc(C)cc3)cc(OS(=O)(=O)c3ccc(C)cc3)c2)cc1,96.2% (inactive)
12,Clc1cccc(Cl)c1/C=C/c1cc(/C=C/c2c(Cl)cccc2Cl)[nH]n1,-50% (active)
13,C=CC(=O)Nc1cccc(Oc2nccc(Nc3nnc(C4CC4)s3)n2)c1,99.5% (inactive)
14,CCC(CO)Nc1nc2ccc(Cl)cc2c2ccccc12 (stereo not given),58% (inactive)
15,COc1ccc(C2=NN(C(=O)c3cc(OC)c(OC)c(OC)c3)C(c3ccc(Cl)cc3)C2)cc1OC (stereo not given),-43.3% (active)
16,NC[C@H](O)c1ccc(O)c(O)c1,109% (inactive)
17,N[C@@H](CCCCNCC(=O)O)C(=O)O,102% (inactive)
18,CCN(CCNc1ccc(C)c2sc3ccccc3c(=O)c12)CC(C)(C)O,79% (inactive)
19,Oc1ccc(CN2CCC(N3CCOCC3)CC2)c2cccnc12,16.3% (inactive)
20,c1coc(-c2c3ccc(=[N+]4CCCCC4)cc-3oc3cc(N4CCCCC4)ccc23)c1,-68.1% (active)
